This excerpt belongs to a sample that is enriched for hits.
TDP-43 tox inh: inhibitors of TDP-43 toxicity in yeast. Potency, µM (series often up to 46.1 µM), actives largely listed as activators. yeast TDP-43 toxicity rescue, BacTiter-Glo growth, 24 h. actives 0.45% (n = 45,000); active means well fitted activation curve with a large enough effect; further: 0% is about no effect; nearly all actives have a fitted effect of over 55% in size
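TDP-43-expressing yeast, pregrown in raffinose, seeded at OD600 0.02 in galactose medium with compound for 24 hr at 30 deg C. Growth read by BacTiter-Glo luminescence, so rescue of toxicity appears as activation.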
* marks the source's active call; other numbers are inactive results; i = inactive. Potency means the concentration at half of the fitted maximal effect.

SMILES | TDP-43 tox inh
O=C(Nc1ccc(C(=O)O)cc1)/C(=C\c1ccccc1)NC(=O)c1ccccc1 | i
O/N=C(/c1ccc(Cl)cc1)C1CC1c1ccccc1 (centres undefined) | 11µM*
Cc1c(C(=O)O)oc2c1-c1nn(Cc3ccccc3Cl)cc1CC2 | 11µM*
Cc1ccc(Cn2ccn(Cc3ccc(C)cc3)c(=O)c2=O)cc1 | i
O=C(COC(=O)c1ccccc1Br)NC1CCCC1 | i
COc1c(OC(C)=O)ccc(/C=C/c2ccc3cccc(OCc4ccccc4)c3n2)c1[N+](=O)[O-] | i
CC(C)CNC(=O)c1c(F)c(F)c(F)c(F)c1F | i
O=C(CN1CCc2ccccc21)NCc1ccccc1Cl | 13µM*
O=C(Oc1ccnc2cc(Cl)ccc12)N1CCCCCC1 | 3.2µM*
O=C(COC(=O)c1n[nH]c2ccccc12)Nc1ccccc1F | i
O=C(Nc1nnc(SCc2ccccc2)s1)c1cc2c(s1)CCCC2 | i
O=C(N/N=C/c1ccc(O)c(O)c1)NC12CC3CC(CC(C3)C1)C2 | i
CCOC(=O)N1CCC(NC(=O)c2ccc3c(c2)N(Cc2cc(C)ccc2C)C(=O)c2ccccc2S3(=O)=O)CC1 | i
CCCN(C(=O)c1cc2c(s1)-c1ccccc1SC2)c1ccccc1F | i
CC1CCN(C2CC(=O)N(c3ccccc3)C2=O)CC1 (centres undefined) | i
CC(=O)Nc1nc(-c2ccc([N+](=O)[O-])cc2)cs1 | i
COc1cccc(NC(=O)c2cccc(C)c2[N+](=O)[O-])c1 | i
Cc1ccc(-n2nc(C)c3c(C)c(CCC(=O)NCc4ccccc4Cl)c(C)nc32)cc1 | i
Cc1cc(C)c(NC(=O)Cn2c(=O)oc3cc(S(=O)(=O)N4CCCCCC4)ccc32)c(C)c1 | i
Cc1ccc(NC(=O)N2CCc3cc(S(=O)(=O)N4CCC(C)CC4)ccc32)cc1 | i
O=C(N/N=C/c1ccc(OC(F)F)cc1)C1=COCCO1 | i
Cc1cccc(Nc2c3c(nc4nncn24)CCC3)c1 | i
Cc1ccc(CNC(=O)C2CCCN(c3nnc(-n4c(C)ccc4C)s3)C2)cc1 (centres undefined) | i
O=C(O)c1nn(CCOc2c(Cl)cccc2Cl)c(=O)c2ccccc12 | i
CC(=O)Nc1ccc(NC(=O)c2c(C)nn(Cc3ccccc3Cl)c2C)cc1 | i
SMILES | TDP-43 tox inh
Cc1nc([N+](=O)[O-])c(C(=O)OCc2cccc(Br)c2)n1C | 13µM*
Cc1ccc(-c2nnc3c4ccccc4c(C)nn23)cc1NC(=O)c1ccccc1Cl | i
COc1ccc(-n2nc(C(=O)NCC(=O)N3CCC(C)CC3)c3ccccc3c2=O)cc1Cl | 18µM*
Fc1ccccc1-n1ncc2c1ncn1nc(COc3ccc(Cl)cc3)nc21 | i
COc1ccc(-c2nn3c(-c4ccc(C)cc4)nnc3c3ccccc23)cc1 | i
CCOC(=O)N1CCC(NC(=O)c2ccc3c(c2)N(Cc2ccc(F)cc2)C(=O)c2ccccc2S3(=O)=O)CC1 | i
O/N=C/c1ccccc1Oc1ccc(Cl)cc1 | 18µM*
CC1CN(C(=O)N2c3ccccc3Sc3ccccc32)CC(C)O1 (centres undefined) | 13µM*
COc1cc(C(=O)NNC(=O)c2ccc3c(c2)OCCO3)cc(OC)c1OC | i
CC1CCN(C(=O)Cn2c(=O)n(CCCCCC(=O)NCc3ccccc3Cl)c(=O)c3sccc32)CC1 | i
O=C(CNC(=O)C1COc2ccccc2O1)N/N=C\c1cccc(O)c1 (centres undefined) | i
CCCN(CC(=O)Nc1ccc(F)c(F)c1F)C(=O)c1ccc2c(c1)NC(=O)CS2 | i
CCc1ccccc1NC(=O)C1CCCN(c2nnc(-n3c(C)ccc3C)s2)C1 (centres undefined) | i
Cc1ccc(-c2nc3c4cnn(-c5cc(Cl)ccc5Cl)c4ncn3n2)cc1 | i
O=C(Nc1cccc(-c2nc3ccccc3[nH]2)c1)c1c(F)cccc1F | i
CC1CC(OC(=O)c2ccccc2C(=O)c2ccc(Cl)cc2)C(=O)O1 (centres undefined) | i
O=C(Nc1ccc(N2CCOCC2)cc1)c1cc2c(s1)CCCCC2 | 16µM*
Cc1ccc(C)c(N2CCN(c3nc4ccccc4n4nnnc34)CC2)c1 | i
Cc1ccc(C)c(C2C(=O)c3ccccc3C2=O)c1 | i
COc1ccc(C)cc1NC(=O)NC(C)c1c(-n2cccc2)sc(C)c1C (centres undefined) | i
Cc1ccccc1CNC(=O)C(C)n1nc(C)n2c(cc3occc32)c1=O (centres undefined) | i
CCOC(=O)c1cccc(NC(=O)N2Cc3ccccc3Oc3ncccc32)c1 | i
CSc1ccc(CNC(=O)C2CCN(c3nnc(-n4cccc4CNc4ccc(C)cc4)s3)CC2)cc1 | i
Fc1ccc(-c2csc3ncnc(Cl)c23)cc1 | 14µM*
COc1ccc(/C=C/C(=O)O)cc1Cl | 11µM*
Cc1cccc(C)c1NC(=O)Cn1c(=O)n(CCC(=O)NCc2ccc3c(c2)OCO3)c(=O)c2sccc21 | i
O=C(CCCCCn1c(=O)c2sccc2n(CC(=O)Nc2cccc(Cl)c2)c1=O)NCc1ccc2c(c1)OCO2 | i
Cc1ccccc1NC(=O)c1sc2nc3c(cc2c1N)CCCC3 | i
COc1ccc(C2=NS(=O)(=O)N(C)C(C(=O)Nc3ccc(OC(F)(F)F)cc3)=C2)cc1 | i
